Compound activity (PubChem BioAssay)
FBW7 activator: FBW7 E3 ligase activators, primary screen, biochemical, AlphaScreen, human; F-box/WD repeat-containing protein 7 (Homo sapiens), Q969H0; AlphaScreen FBW7–phospho-cyclin E peptide binding, activator screen; normalized activity (activation), % at 26.1 µM; 650,000 tested, 0.13% active; AID 1259310, 2017; in the data active = normalized activity above about 1.9%;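 note: purified mutant Fbw7 with reduced substrate affinity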
GPR151 activ: activators of human GPR151, primary screen, cell-based, PathHunter beta-arrestin, luminescence. G-protein coupled receptor 151 (Homo sapiens), Q8TDV0. PathHunter beta-arrestin GPR151 cells. activation, % at 11.2 µM. 650,000 tested, 1% active. AID 1508602, 2020; in the data active = activation above about 4.9%;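 note: 0% = median of compound wells and 100% = cells with positive control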
Target sequence (Q8TDV0 whole entry, looked up): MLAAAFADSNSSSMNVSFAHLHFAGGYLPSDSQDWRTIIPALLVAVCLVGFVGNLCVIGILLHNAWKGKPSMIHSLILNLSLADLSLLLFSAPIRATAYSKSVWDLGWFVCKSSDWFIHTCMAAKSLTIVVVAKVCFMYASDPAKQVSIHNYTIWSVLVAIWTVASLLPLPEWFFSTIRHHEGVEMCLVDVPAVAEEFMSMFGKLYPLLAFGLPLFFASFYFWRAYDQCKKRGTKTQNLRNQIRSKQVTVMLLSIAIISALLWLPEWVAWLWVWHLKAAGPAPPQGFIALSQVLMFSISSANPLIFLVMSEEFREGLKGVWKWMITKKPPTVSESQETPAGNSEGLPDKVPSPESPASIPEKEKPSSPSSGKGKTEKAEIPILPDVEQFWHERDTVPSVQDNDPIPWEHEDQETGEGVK
TEAD-YAP block: TEAD-YAP interaction inhibition, primary screen, TEAD-YAP interaction inhibitor project, luminescence, HEK-TIYL cells; TEAD-Gal4/YAP UAS-luciferase luminescence; AID 1259422, 2018; inhibition, % at 9.12 µM; 640,000 tested, 1.4% active; in the data active = inhibition above about 32%;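 note: 0% = median of test compound wells and 100% = reference inhibitor wells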
MITF inh: MITF inhibitors, primary screen, biochemical, AlphaScreen, human | Microphthalmia-associated transcription factor (Homo sapiens), O75030 | inhibition, % at 2.6 µM | AID 1259374, 2018 | AlphaScreen MITF homodimerization, bead proximity signal | 650,000 tested, 0.91% active; in the data active = inhibition above about 50%;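 note: 0% = vehicle wells with protein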
Numbers without * were called inactive; . = no result shown. Compounds with a hit are over-represented: about 3.5% of the library has one in this group of screens.

SMILES | FBW7 activator | GPR151 activ | TEAD-YAP block | MITF inh
COc1ccc(N2CCN(C(=O)c3sc4nc5ccc(OC)cc5cc4c3N)CC2)cc1 | 0.0 | -0.5 | -2.6 | 69.5*
Oc1cccc(/C=C/c2ccc3cccc(O)c3n2)c1 | 0.1 | -4.3 | 47.4* | 6.2
CCOC(=O)CSc1nc2ccccc2[nH]1 | 0.1 | 1.0 | -5.7 | 13.6
Cc1cc(NC(=O)CSc2nnc(-c3ccco3)c(-c3ccco3)n2)no1 | 0.0 | -0.1 | 32.4* | 24.8
COc1ccc(CNC(=O)CSc2nc3cc(OC)c(OC)cc3cc2C#N)cc1 | 0.1 | 1.4 | -18.3 | -5.6
Cc1cc(Nc2ccc(F)cc2F)n2nc(C)nc2n1 | -0.2 | 0.7 | -8.0 | 3.7
Cc1ccc(-c2ccc3c(c2)CC(CNC(=O)CN2CC(c4ccccc4)CC2=O)O3)nc1 (stereo not given) | 0.2 | -0.2 | -9.1 | 0.3
CCOC(=O)CCN1C(=O)[C@H]2[C@H]3[C@H](O)[C@H](O)C/C(=N\NC(=O)OCc4ccccc4)[C@@H]3CC[C@H]2C1=O | 0.0 | 0.5 | . | 10.9
O=C1CC(c2ccc3c(c2)OCCCCO3)Oc2ccccc21 (stereo not given) | -0.1 | -0.1 | 58.9* | 0.1
COc1ccc(C(=O)Oc2ccc(C=C3C(=O)NC(=S)NC3=O)cc2)cc1 | 0.0 | 0.2 | -2.4 | 11.9
COc1ccc(CC(CC(=O)Nc2ccc(OC)cc2)C(=O)O)cc1 (stereo not given) | 0.0 | -0.3 | 3.5 | -0.8
OCC1CCCN1c1nc(NCc2nc3ccccc3[nH]2)c2ncn(-c3ccccc3)c2n1 (stereo not given) | -0.3 | 1.0 | 47.9* | 8.9
O=C(c1ccc(S(=O)(=O)c2ccccc2Cl)c([N+](=O)[O-])c1)N1CCN(Cc2ccccc2)CC1 | 0.0 | 1.7 | 33.2* | 7.6
CCN(CC)c1ccc(/C=C2\SC(=S)N(CCCC(=O)O)C2=O)cc1 | 0.2 | -0.7 | 92.5* | 24.1
O=C(O)c1ccc(N/N=C/c2cccnc2)cc1 | 0.0 | -7.7 | 32.6* | 2.4
Cc1nc(-c2coc3cc(O)ccc3c2=O)cs1 | 0.6 | -6.0 | 34.0* | 7.7
COc1ccc(/C=N/NC(=O)c2cccc(N)c2)c(C(=O)O)c1OC | 0.4 | 2.9 | -26.0 | 15.7
CCN(CC)CCNC(C)C(=O)N1CCc2ccccc21 (stereo not given) | 0.5 | -1.7 | 8.0 | 45.4
O=C1c2cccc([N+](=O)[O-])c2C(=O)N1c1ccc(Oc2ccc3ccccc3c2)cc1 | 0.1 | -0.4 | 14.2 | 1.0
Cc1ccc(-n2cc3c(c(C#N)c2=N)CC(C)(C)CC3=O)cc1C | 0.2 | 3.7 | -9.0 | 13.7
O=C(Cc1ccccc1)c1ccc(O)cc1O | 0.2 | 1.1 | -4.5 | 11.9
Cc1ccc(CC(=O)Nc2ccncc2)cc1 | -0.2 | 0.7 | 41.6* | 9.0
CNc1cc(F)cc(-c2ccnc(Nc3ccc(-n4nc(C)nc4C)cc3)n2)c1 | 0.3 | -2.2 | 58.7* | 31.2
COc1ccc(F)c(CN2CCC(n3nccc3NC(=O)C3CCCC3)CC2)c1 | -0.1 | 0.5 | 2.5 | -3.4
CC(C)(C)NS(=O)(=O)c1ccc(NC(=O)COc2ccc([N+](=O)[O-])cc2)cc1 | -0.1 | 0.8 | -1.2 | -5.7
SMILES | FBW7 activator | GPR151 activ | TEAD-YAP block | MITF inh
Cc1cc2nc(-c3cccc(NC(=S)NC(=O)c4ccco4)c3)oc2cc1C | 0.9 | -1.4 | 47.5* | 9.6
O=C(NCCc1ccco1)C(=O)NCC1CCCN1S(=O)(=O)c1ccccc1 (stereo not given) | 0.3 | 0.9 | 32.3* | 13.7
COc1ccc(CN2CCN(C(=O)c3cccc4ccccc34)CC2)cc1OC | -0.1 | 0.7 | -1.7 | 44.3
CCC1CCc2c(sc(N3C(=O)C4C5CCC(C5)C4C3=O)c2C(N)=O)C1 (stereo not given) | 0.1 | -0.2 | -4.0 | 10.5
Cc1ccccc1NC(=S)N(CCCN1CCC(C)CC1)Cc1cccs1 | 0.4 | 0.5 | 6.6 | 3.1
O=C(Cn1c(=O)oc2cc(S(=O)(=O)N3CCCC3)ccc21)N1CCOCC1 | -0.1 | 0.5 | -3.2 | -8.2
CN1CCN(C(c2ccc(F)cc2)c2nnnn2C2CCCC2)CC1 (stereo not given) | 0.4 | -1.0 | 6.0 | 9.3
O=C(CNC1CCCC1)Nc1ccc(C(=O)N2CCCCC2)cc1 | 0.0 | -0.5 | 1.7 | 45.6
O=C(NC(=S)Nc1cccc(-c2nc3ccccc3s2)c1)c1ccc(S(=O)(=O)N2CCCC2)cc1 | -0.1 | -0.3 | -17.1 | 10.8
Fc1ccc(-c2cn3c4c(sc3n2)CCCC4)cc1 | 0.2 | -10.0 | 51.5* | -9.9
N#CC1=C(N)Oc2c(ccc3cccnc23)C1c1ccccc1F (stereo not given) | -1.1 | -0.6 | 58.4* | 2.0
CCCC(=O)NC(c1ccccc1Cl)c1ccc2cccnc2c1O (stereo not given) | -1.4 | 0.9 | 94.9* | 52.7*
COc1cccc(OCc2nc3cc(-c4cn[nH]c4C)ccc3c(=O)[nH]2)c1 | 0.4 | -0.9 | 56.0* | 25.9
